Among the data in PubChem BioAssay (Tox21) are Potency and outcome values, retold here.

Inconclusive results are not listed. Unmarked numbers belong to inactive results. Calls of active or inactive are those of the source. Unless noted, calls come from the whole dose curve; as a rule, active = well fitted curve in the direction sought with a large enough effect in the repeat runs; inconclusive = weak or mixed curves; inactive = no such curve, though single readings can be large; an effect the other way counts as inactive or inconclusive.

The nature of assay [1]: qHTS assay to identify aromatase inhibitors - cell viability counter screen (AID 743084).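 Note: cells stimulated with testosterone during compound exposure; nearly all actives have a fitted effect of over 55% in size.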
The nature of assay [2]: qHTS assay to identify small molecule that activate the aryl hydrocarbon receptor (AhR) signaling pathway - cell viability counter screen (AID 743086).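 Note: HepG2 liver cells carrying the AhR DRE luciferase reporter; series mostly up to about 70 µM; nearly all actives have a fitted effect of over 45% in size.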 In a few lines: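 HepG2-AhR-luc (HG2L7.5c1) cells, 4000/well, were preincubated 5 h at 37C, exposed to compound in qHTS format for 24 hr at 37C, then given CellTiter-Fluor for 30 min; viability was read as fluorescence in the reporter wells.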
(In general: qHTS replaces the single test concentration by a dilution series.)

Assay [3] addresses Peroxisome proliferator-activated receptor gamma (Homo sapiens) (UniProt P37231). As to the kind of experiment: qHTS assay to identify small molecule agonists of the peroxisome proliferator-activated receptor gamma (PPARg) signaling pathway (AID 743094; active = well fitted activation curve with a large enough effect in the signal ratio in the repeat runs, not every such curve was filed as active; the % refers to the signal ratio). In a few lines:
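Agonism was assessed in a beta-lactamase reporter system, HEK293H cells with a stably integrated UAS-bla construct under PPARg control; the 17 h treatment at 37C preceded a 1 h room-temperature FRET substrate read.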

The target is the same in assay [4]. The assay is described as follows: qHTS assay to identify small molecule antagonists of the peroxisome proliferator-activated receptor gamma (PPARg) signaling pathway (AID 743191; calls by dose curve; note: series mostly up to about 63 µM; nearly all actives have a fitted effect of over 30% in size). In a few lines: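 GeneBLAzer PPARg UAS-bla HEK293H cells carrying a UAS-driven beta-lactamase reporter were plated at 3000 cells/well, preincubated 5 h at 37C, then given compound for 17 h at 37C; LiveBLAzer B/G FRET substrate was read after 1 h at room temperature.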

A short description of assay [5]: qHTS assay to identify small molecule antagonists of the peroxisome proliferator-activated receptor gamma (PPARg) signaling pathway - cell viability counter screen (AID 743194). Note: nearly all actives have a fitted effect of over 55% in size. In a few lines:
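PPARg-UAS-bla HEK293H cells were plated, rested 5 h at 37 C, then treated with compounds plus rosiglitazone (50 nM final) for 17 h at 37 C; viability was then read by CellTiter-Glo luminescence after 30 min at room temperature.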

Assay [6] in a line: qHTS assay for small molecule agonists of the antioxidant response element (ARE) signaling pathway - cell viability counter screen (AID 743203; calls by dose curve; note: nearly all actives have a fitted effect of over 55% in size). In a few lines: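 ATP content via CellTiter-Glo luminescence served as the viability measure. Cells: ARE-bla HepG2, 2,000 per well. Exposure: 16 hrs, 37C/5% CO2.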
Assay [7] in a line: qHTS assay for small molecule activators of the heat shock response signaling pathway - cell viability counter screen (AID 743209). Note: nearly all actives have a fitted effect of over 50% in size. An outline of the steps: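 Compounds dissolved in DMSO were added to overnight-plated HSE-bla HeLa cells and left 5 h at 37 C. Cell viability was quantified by luminescence using CellTiter-Glo.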
Assay [8] can be described thus: qHTS assay to identify small molecule agonists of the peroxisome proliferator-activated receptor delta (PPARd) signaling pathway - cell viability counter screen (AID 743211). Note: nearly all actives have a fitted effect of over 55% in size. In a few lines:
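HEK293H PPARd-bla, 3000 cells/well; 5 h preincubation 37C/5% CO2; cpd in DMSO, 17 h 37C; B/G FRET substrate 2 h RT; CellTiter-Glo 30 min RT, luminescence.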

The target of assay [9] is Peroxisome proliferator-activated receptor delta (Homo sapiens) (UniProt Q03181). The assay is described as follows: qHTS assay to identify small molecule agonists of the peroxisome proliferator-activated receptor delta (PPARd) signaling pathway (AID 743212; calls by dose curve). In a few lines: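 Beta-lactamase reporter read by fluorescence (LiveBLAzer B/G FRET, 2 h, room temperature). Test agents, in DMSO, incubated at 37 C with PPARd-bla HEK293H cells.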
Chain of Peroxisome proliferator-activated receptor delta (Homo sapiens) (Q03181 whole entry, looked up): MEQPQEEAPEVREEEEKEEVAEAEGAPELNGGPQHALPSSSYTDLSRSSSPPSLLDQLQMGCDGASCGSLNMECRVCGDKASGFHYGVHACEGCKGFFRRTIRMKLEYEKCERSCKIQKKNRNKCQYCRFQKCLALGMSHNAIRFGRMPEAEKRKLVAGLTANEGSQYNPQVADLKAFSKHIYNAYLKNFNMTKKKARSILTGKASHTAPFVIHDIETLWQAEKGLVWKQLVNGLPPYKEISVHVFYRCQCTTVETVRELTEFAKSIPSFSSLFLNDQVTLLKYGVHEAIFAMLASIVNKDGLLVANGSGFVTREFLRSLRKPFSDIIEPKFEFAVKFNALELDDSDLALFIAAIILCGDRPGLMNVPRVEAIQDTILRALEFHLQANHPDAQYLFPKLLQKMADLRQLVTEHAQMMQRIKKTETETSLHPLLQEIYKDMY

The target is the same in assay [10]. As to the kind of experiment: qHTS assay to identify small molecule antagonists of the peroxisome proliferator-activated receptor delta (PPARd) signaling pathway (AID 743215; active = well fitted inhibition curve with a large enough effect in the signal ratio in the repeat runs, not every such curve was filed as active; the % refers to the signal ratio;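 note: cells stimulated with agonist L165041 at 300 nM final during compound exposure; series mostly up to about 62 µM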). In a few lines:
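Here, a reporter line (HEK293H, beta-lactamase under a UAS) measures PPARd signaling. Compounds are tested against agonist L165041 at 300 nM final concentration over 17 h at 37 C, with fluorescence read after substrate.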

Assay [11] in a line: qHTS assay to identify small molecule agonists of the farnesoid-X-receptor (FXR) signaling pathway - cell viability counter screen (AID 743218). Note: nearly all actives have a fitted effect of over 45% in size. In a few lines:
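Quantitative HTS counter screen measuring ATP-based viability via CellTiter-Glo luminescence in HEK 293T cells carrying a UAS-driven beta-lactamase reporter, after 16 h compound exposure at 37 C.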

The nature of assay [12]: qHTS assay to identify small molecule antagonists of the farnesoid-X-receptor (FXR) signaling pathway - cell viability counter screen (AID 743221; active = well fitted cell-killing curve with a large enough effect in the repeat runs, not every such curve was filed as active; note: nearly all actives have a fitted effect of over 50% in size). An outline of the steps:
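Luminescence from CellTiter-Glo measures cytotoxicity in GeneBLAzer FXR-UAS-bla HEK 293T cells. Cells were exposed to compounds with 50 uM chenodeoxycholic acid (final) for 16 h at 37 C, in wells also used for the reporter readout.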

In assay [13] the target is Vitamin D3 receptor (Homo sapiens) (UniProt P11473). As to the kind of experiment: qHTS assay to identify small molecule agonists of the vitamin D receptor (VDR) signaling pathway (AID 743222; calls by dose curve). An outline of the steps:
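Tox21 cell reporter format: VDR-bla line, 16 h compound exposure in 5% CO2 at 37C, then fluorescence intensity after 2 h with LiveBLAzer B/G FRET substrate.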

The target is the same in assay [14]. The assay is described as follows: qHTS assay to identify small molecule antagonists of the vitamin D receptor (VDR) signaling pathway (AID 743223; active = well fitted inhibition curve with a large enough effect in the signal ratio in the repeat runs, not every such curve was filed as active; the % refers to the signal ratio). An outline of the steps: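 Antagonist mode uses 1alpha,25-dihydroxyvitamin D3 at 3 nM final as stimulus. VDR-bla cells receive compounds in DMSO, incubate 16 h at 37C, then a beta-lactamase FRET substrate for 2 h at room temperature before fluorescence measurement.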

Assay [15] is described as follows: qHTS assay for small molecule agonists of the antioxidant response element (ARE) signaling pathway (AID 743202; active = well fitted activation curve with a large enough effect in the signal ratio in the repeat runs, not every such curve was filed as active; the % refers to the signal ratio). An outline of the steps:
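Following a 16 h, 37 C exposure of reporter HepG2 cells (ARE-driven beta-lactamase, 2,000 cells/well) to compounds, FRET substrate was applied for 2 h at room temperature and fluorescence intensity recorded.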

Assay [16] can be described thus: qHTS assay for small molecule activators of the heat shock response signaling pathway (AID 743210; active = well fitted activation curve with a large enough effect in the signal ratio in the repeat runs, with a control signal flat, not every such curve was filed as active; the % refers to the signal ratio; note: series mostly up to about 63 µM). In a few lines:
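Heat shock element–beta-lactamase HeLa reporter cells; qHTS with compounds for 5 h at 37 C; detection by FRET substrate fluorescence after 2.5 h at RT.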

Assay [17] can be described thus: qHTS assay to identify small molecule antagonists of the peroxisome proliferator-activated receptor delta (PPARd) signaling pathway - cell viability counter screen (AID 743213). Note: nearly all actives have a fitted effect of over 50% in size. An outline of the steps:
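In this counter screen, HEK293H cells carrying a UAS-beta-lactamase reporter are co-treated with test compounds and 300 nM L165041 (final) for 17 h at 37 C; cell viability is quantified by CellTiter-Glo luminescence.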

The target of assay [18] is Bile acid receptor (Homo sapiens) (UniProt Q96RI1). The assay is described as follows: qHTS assay to identify small molecule antagonists of the farnesoid-X-receptor (FXR) signaling pathway (AID 743217; active = well fitted inhibition curve with a large enough effect in the signal ratio in the repeat runs, not every such curve was filed as active; the % refers to the signal ratio). An outline of the steps: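 Test compounds are pin-transferred onto FXR-bla HEK 293T cells, then chenodeoxycholic acid is added at 50 uM final. After 16 h at 37 °C, LiveBLAzer B/G substrate is applied for 2 h at room temperature and fluorescence read.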
Chain of Bile acid receptor (Homo sapiens) (Q96RI1 whole entry, looked up): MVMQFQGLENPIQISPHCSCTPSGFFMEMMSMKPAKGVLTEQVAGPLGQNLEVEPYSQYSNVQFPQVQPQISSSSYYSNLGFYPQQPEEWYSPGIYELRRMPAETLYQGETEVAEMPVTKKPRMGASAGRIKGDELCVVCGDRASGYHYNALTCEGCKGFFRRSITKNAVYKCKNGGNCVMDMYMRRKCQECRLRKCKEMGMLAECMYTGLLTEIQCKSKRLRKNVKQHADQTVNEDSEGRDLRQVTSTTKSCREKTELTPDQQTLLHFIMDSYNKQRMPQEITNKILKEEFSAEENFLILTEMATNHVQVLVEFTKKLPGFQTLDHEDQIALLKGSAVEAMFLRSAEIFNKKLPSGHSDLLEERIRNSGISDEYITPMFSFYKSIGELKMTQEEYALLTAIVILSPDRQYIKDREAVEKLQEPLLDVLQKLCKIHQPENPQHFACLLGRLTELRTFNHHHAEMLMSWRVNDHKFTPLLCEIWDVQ

Assay [19] has the same target. The assay is described as follows: qHTS assay to identify small molecule agonists of the farnesoid-X-receptor (FXR) signaling pathway (AID 743220; active = well fitted activation curve with a large enough effect in the signal ratio in the repeat runs, not every such curve was filed as active; the % refers to the signal ratio). In a few lines:
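FXR-UAS-bla HEK 293T cells carrying a UAS-driven beta-lactamase reporter were plated for 5 h at 37C/5% CO2, then exposed to DMSO-dissolved Tox21 10K compounds for 16 h at 37C. A LiveBLAzer B/G FRET substrate was loaded for 2 h at room temperature before fluorescence reading.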

The target in assay [20] is Aryl hydrocarbon receptor (Homo sapiens) (UniProt P35869). The assay is described as follows: qHTS assay to identify small molecule that activate the aryl hydrocarbon receptor (AhR) signaling pathway (AID 743085).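 For activation: HG2L7.5c1 human HepG2 liver cells with stably integrated DRE-driven firefly reporter; series mostly up to about 70 µM.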 Note: nearly all actives have a fitted effect of over 15% in size. Note: potency is the fitted concentration of half-maximal effect. In a few lines: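 Cell line HG2L7.5c1 (human hepatoma, 20× DRE-luc). Plated, 5 h 37C, compound/DMSO added, 24 h 37C. CellTiter-Fluor 30 min 37C → fluorescence; then ONE-Glo 30 min RT → luminescence.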
Chain of Aryl hydrocarbon receptor (Homo sapiens) (P35869 whole entry, looked up): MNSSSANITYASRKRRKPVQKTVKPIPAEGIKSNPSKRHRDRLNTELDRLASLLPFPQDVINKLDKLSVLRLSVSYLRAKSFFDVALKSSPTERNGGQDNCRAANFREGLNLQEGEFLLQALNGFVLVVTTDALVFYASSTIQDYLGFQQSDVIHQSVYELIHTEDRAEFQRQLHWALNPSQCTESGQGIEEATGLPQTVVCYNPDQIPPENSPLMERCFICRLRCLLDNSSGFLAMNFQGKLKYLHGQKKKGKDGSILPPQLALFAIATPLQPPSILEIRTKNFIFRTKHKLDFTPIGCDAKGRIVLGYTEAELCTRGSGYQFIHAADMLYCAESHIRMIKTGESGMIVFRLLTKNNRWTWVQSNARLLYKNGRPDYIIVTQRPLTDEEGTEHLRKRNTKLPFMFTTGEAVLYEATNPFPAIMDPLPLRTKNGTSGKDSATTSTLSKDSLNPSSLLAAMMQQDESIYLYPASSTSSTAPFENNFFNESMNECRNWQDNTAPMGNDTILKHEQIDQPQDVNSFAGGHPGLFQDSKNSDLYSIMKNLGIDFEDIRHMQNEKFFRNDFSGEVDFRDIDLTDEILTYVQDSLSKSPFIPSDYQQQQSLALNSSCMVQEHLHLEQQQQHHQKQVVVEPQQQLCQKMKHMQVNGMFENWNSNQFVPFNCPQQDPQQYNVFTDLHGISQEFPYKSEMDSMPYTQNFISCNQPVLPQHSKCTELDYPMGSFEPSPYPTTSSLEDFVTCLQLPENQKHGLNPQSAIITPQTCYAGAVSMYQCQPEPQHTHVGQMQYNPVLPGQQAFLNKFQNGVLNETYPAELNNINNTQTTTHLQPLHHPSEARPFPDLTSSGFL

Chain of Peroxisome proliferator-activated receptor gamma (Homo sapiens) (P37231 whole entry, looked up): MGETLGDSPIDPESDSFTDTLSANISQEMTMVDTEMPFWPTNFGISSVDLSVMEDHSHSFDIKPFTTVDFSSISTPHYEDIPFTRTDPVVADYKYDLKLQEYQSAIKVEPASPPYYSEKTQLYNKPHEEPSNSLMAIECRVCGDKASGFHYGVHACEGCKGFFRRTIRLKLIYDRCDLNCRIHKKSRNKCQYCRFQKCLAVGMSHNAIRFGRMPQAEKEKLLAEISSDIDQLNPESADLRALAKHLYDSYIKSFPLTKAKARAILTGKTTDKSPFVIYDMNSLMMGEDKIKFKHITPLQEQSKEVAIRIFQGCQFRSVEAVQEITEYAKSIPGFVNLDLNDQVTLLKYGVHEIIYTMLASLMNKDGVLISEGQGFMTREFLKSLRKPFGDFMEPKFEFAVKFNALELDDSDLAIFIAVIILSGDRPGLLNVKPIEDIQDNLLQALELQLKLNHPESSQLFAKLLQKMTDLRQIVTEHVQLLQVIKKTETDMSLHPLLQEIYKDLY
Chain of Vitamin D3 receptor (Homo sapiens) (P11473 whole entry, looked up): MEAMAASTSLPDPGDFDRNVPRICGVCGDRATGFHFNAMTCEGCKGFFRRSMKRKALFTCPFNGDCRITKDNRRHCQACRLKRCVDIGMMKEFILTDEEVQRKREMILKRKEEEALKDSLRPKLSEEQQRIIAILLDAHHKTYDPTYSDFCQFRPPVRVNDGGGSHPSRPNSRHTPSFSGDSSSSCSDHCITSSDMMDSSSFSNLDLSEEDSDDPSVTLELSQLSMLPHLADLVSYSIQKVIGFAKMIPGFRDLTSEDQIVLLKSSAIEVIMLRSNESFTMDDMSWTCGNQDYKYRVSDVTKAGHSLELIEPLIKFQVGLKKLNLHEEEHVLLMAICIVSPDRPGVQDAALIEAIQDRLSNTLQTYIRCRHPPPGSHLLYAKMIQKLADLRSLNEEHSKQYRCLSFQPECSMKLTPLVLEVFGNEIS

With `CCCCCCOc1ccccc1C(N)=O`, the Potency entry in assay [1], in [2], in assay [4] and in assay [11] was “inactive” each time. The compound was classed as inactive in assay [3], in [5], in assay [6], in assay [7], in [8] and in assay [9]. The compound was called inactive in assay [10], in assay [12], in [13] and in assay [14].

As for `O=Cc1ccc(Cl)c(Cl)c1`, the Potency entry in assay [1], in [2], in [4], in assay [15] and in [11] was “inactive” in each case. Also, the outcome in assay [3], in assay [5], in assay [6], in [7], in assay [16] and in [8] was inactive. The call in assay [9], in [17], in assay [10], in [12], in [13] and in assay [14] was inactive.

For `CC(C)c1ccc2cc(C(C)C)ccc2c1`, the Potency result in [1], in [2], in assay [15] and in assay [11] was “inactive” each time. In addition, the call in [3], in [5], in assay [6], in assay [7], in assay [16] and in [8] was inactive. Further, the result in assay [17], in [12], in assay [13] and in assay [14] was inactive.

With `O=C(O)c1cc(Br)c(O)c(Br)c1`, the Potency entry in [1], in [2], in assay [4], in assay [15], in [18] and in [11] was “inactive” in each case. In addition, the Potency entry in [19] was “inactive”. For the same compound, the compound was classed as inactive in [3], in assay [5], in assay [6], in [7], in assay [16] and in [8]. Moreover, the outcome in assay [9], in [17], in [12], in assay [13] and in assay [14] was inactive.

For the compound `Nc1ccc2cc(S(=O)(=O)O)cc(O)c2c1`, the Potency result in assay [1], in [4], in assay [18], in assay [11] and in assay [19] was “inactive” throughout. Moreover, the Potency in assay [20] is 27.1 µM (active). The compound was called inactive in [3], in assay [5], in [6], in assay [8], in [17] and in [12]. Moreover, the outcome in assay [13] and in assay [14] was inactive.

Take `CC(C(=O)O)c1ccc2c(c1)CC(=O)c1ccccc1S2` (centres undefined): the Potency result in assay [1], in [20], in assay [2] and in [11] was “inactive” throughout. Further, the compound was classed as inactive in assay [5], in assay [6], in assay [7], in assay [16], in assay [8] and in assay [10]. In assay [12], the call was inactive.

In the case of `O=C(O)Cc1cn(-c2ccccc2)nc1-c1ccc(Cl)cc1`, the Potency entry in [1], in assay [20], in assay [2] and in assay [11] was “inactive” throughout. The outcome in assay [5], in assay [6], in assay [7], in [16], in [8] and in assay [17] was inactive. In addition, the outcome in assay [10] and in [12] was inactive.

As for `O=C(CCNNC(=O)c1ccncc1)NCc1ccccc1`, the Potency entry in assay [1], in assay [2], in assay [15], in assay [18], in [11] and in assay [19] was “inactive” each time. Further, the compound was classed as inactive in assay [5], in assay [6], in [7], in assay [16], in [8] and in assay [17]. Moreover, the compound was classed as inactive in assay [12] and in assay [14].

`CC(C)NCC(O)COc1cccc2[nH]ccc12` (centres undefined): the Potency result in [1], in assay [2], in [15] and in assay [11] was “inactive” in each case. Further, the outcome in assay [3], in [5], in assay [6], in assay [7], in assay [16] and in assay [8] was inactive. For the same compound, the compound was classed as inactive in [9], in [17], in assay [10], in assay [12] and in assay [14].
